Source: PubChem BioAssay
Sampled rows, rich in hits. Any-hit rate of the full collection: about 3.5%.
mHTT-CaM PPI inh = disrupts binding of mutant huntingtin to calmodulin | inhibition, % at 15 µM | P42858 | AID 1671202 | actives 3.6% (n = 190,000) | AlphaScreen His-mHTT/GST-CaM binding, luminescence;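 further: 0% = both proteins with DMSO and 100% = one protein alone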
Pf apPOL inh = Pf-apPOL DNA polymerase inhibition | Recombinant Pf-apPOL, molecular beacon fluorescence, 1.5 h | inhibition, % at 10 µM | actives 0.25% (n = 210,000) | AID 1794808
The depositor's hits bear a star; i = inactive; nt = not tested or not shown; ! = not active in a repeat. No stated cut-off is given here; in the data, active means inhibition above about 50%; inactive means the rest.

SMILES	mHTT-CaM PPI inh	Pf apPOL inh
COc1ccc(OC)c(-c2c(C)c3ccc(OC(=O)N(C)C)cc3oc2=O)c1	4	0
O=C1C2CCCN2C(c2ccncc2)N1c1ccc(Cl)c(Cl)c1 (configuration not stated)	85*	0
COc1ccc(Cl)cc1NC(=O)C1c2cc(OC)c(OC)cc2C(=O)N2CCCCC12 (configuration not stated)	79*	-4
COc1cc(CN2CCN(c3cccc(Cl)c3)CC2)cc(I)c1O	58*	-6
CCC12CCCN3CCC4(c5ccccc5NC4C(C(=O)O)C1)C32 (configuration not stated)	nt	-16
CC12CN3CC(C)(CN(C1)C3c1ccncc1)C2=O (configuration not stated)	2	-5
N/C(=N\[N+](=O)[O-])Nc1ccc(NC(=O)c2ccccn2)cc1	i	-6
O=c1c2ccccc2nc(/C=C/c2cccc([N+](=O)[O-])c2)n1-c1ccccn1	2	91*!
O=C(Cc1noc2ccccc12)N1CCN(CCn2cccn2)CC1	-4	-8
c1cnc2nc(N3CCNCC3)oc2c1	-3	nt
O=[N+]([O-])c1c(Br)sc(Br)c1[N+](=O)[O-]	52*	nt
CN1CCCN(C(=O)c2cn(C)c3ncccc23)CC1	-3	-2
O=C(CN1CCN(c2ccc(F)cc2)CC1)Nc1ccc(Cl)cc1C(=O)c1ccccc1	72*	-1
CN(C)c1ccc(CN2CCN(c3ccccc3Cl)CC2)cc1	53*	-8
COc1ccc(OC)c(NC(=O)c2nc(C)n(C3CCN(C)CC3)c2C)c1	27	-5
CCn1c(=N)c(C#N)cc2c(=O)n3cccc(C)c3nc21	-1	-6
C=CCOc1ccc(C2SCC(=O)Nc3c2c(=O)[nH]n3C2CCCC2)cc1 (configuration not stated)	4	-3
CN1CCc2[nH]c(=S)c(C#N)c(-c3cccs3)c2C1	52*	nt
CN1C(=O)C(=Cc2cccn2-c2ccc(S(N)(=O)=O)cc2)C(=O)N(C)C1=O	7	-3
Cc1ccccc1-n1c(/C=C2\C(=O)Nc3ccc(Br)cc32)nc2ccccc2c1=O	44	5
COc1ccc(OC)c(NP(=O)(Oc2ccccc2)Oc2ccccc2)c1	74*	0
CC1=Nc2ccccc2C1=Cc1c(O)[nH]c(=O)[nH]c1=O	54*	-50
CCc1cc(N2CCN(CC)CC2)n2ncnc2n1	-8	-5
O=C1C(Cl)=C(N2CCOCC2)C(=O)c2ccccc21	49	5
N#CC1=CN(c2ccc(F)cc2Cl)c2ccccc2S1(=O)=O	-2	1
SMILES	mHTT-CaM PPI inh	Pf apPOL inh
Cc1cccc(-n2c(/C=C/c3cccnc3)nc3ccccc3c2=O)c1	100*	-9
COc1ccc(-c2coc3cc(OC(=O)N(C)C)ccc3c2=O)cc1	-6	-11
COc1ccc(N2CCN(Cc3ccc(F)cc3)CC2)cc1	22	0
Brc1ccc(C2C=C(c3cccnc3)Nc3ncnn32)cc1 (configuration not stated)	15	-9
COc1ccc(N=Cc2cc3c(cc2O)OC(N)=C(C#N)C3c2ccco2)cc1 (configuration not stated)	71*	-3
NCCc1c[nH]c2ccccc12	nt	4
Cn1cc(C(=O)Nc2ccc(Cl)cc2)c2cccnc21	14	-5
c1ccc(-c2cccc(-c3ccccc3)c2)cc1	nt	5
COc1cccc(-n2c(/C=C/c3cccc([N+](=O)[O-])c3)nc3ccccc3c2=O)c1	26	-1
O=C(CCN1CCOCC1)Nc1ccc(Br)cc1C(=O)c1ccccc1	81*	-2
COc1cc(/C=C(\C)[N+](=O)[O-])cc(Br)c1O	23	-1
CCC(=O)N1N=C2C3CCN(CC3)C2C1c1ccc(Cl)cc1Cl (configuration not stated)	-6	-8
CNC(=O)N1CCC2(C1)C(=O)N(C)c1ccc(OC)cc12 (configuration not stated)	-10	-3
CCOc1cc(/C=C/[N+](=O)[O-])cc(I)c1O	57*	-2
CCCS(=O)(=O)N1CCC2(C1)C(=O)Nc1ccc(OC)cc12 (configuration not stated)	7	0
